Sampled rows, rich in hits. Any-hit rate of the full collection: about 2.7%.
Tau ThT inhib: blocks human tau fibril formation measured by thioflavin T; 270,000 tested, 2.1% active; recombinant tau K18 P301L, heparin-induced fibrillization, ThT fluorescence; Potency, µM (doses to about 57.4 µM), for the others: top-dose activity, negative = inhibition, usual class: inhibitors; P10636; note: potency is the fitted concentration of half-maximal effect; nearly all actives have a fitted effect of over 55% in size
Target sequence (P10636 561-689 P618L limits assumed): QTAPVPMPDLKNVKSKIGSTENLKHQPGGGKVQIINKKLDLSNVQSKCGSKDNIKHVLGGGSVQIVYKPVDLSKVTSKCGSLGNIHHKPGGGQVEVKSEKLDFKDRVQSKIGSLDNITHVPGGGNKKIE
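Tau K18 P301L fragment (15 uM unlabeled plus 0.24 uM Alexa 594-labeled) in 100 mM sodium acetate pH 7 with compound, fibrillization induced by 20 uM heparin for 6 hr at 37 C. Thioflavin T (30 uM) added, fluorescence read after 1 hr (ex 450, em 510 nm).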
Tau fibril FP: inhibitors of human tau fibril formation | P10636 | K18 P301L tau heparin fibrillization, Alexa594 FP, 6 h | Potency, µM (highest dose often 57.7 µM), without a hit: top-dose activity, negative = inhibition, hits mostly inhibitors | 280,000 tested, 0.39% active | AID 1468; note: potency is the fitted concentration of half-maximal effect; nearly all actives have a fitted effect of over 55% in size
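Quantitative HTS format: compounds meet 15 uM recombinant K18 P301L tau and Alexa 594-tau tracer in 100 mM sodium acetate pH 7; 20 uM heparin triggers fibrillization at 37 C over 6 hr; FP gives the signal.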
FBPA coupling cs: inhibits coupling enzyme system, counter-screen for aldolase hits | coupling enzyme system counterscreen, AmpLite Red fluorescence | activity change, negative = inhibition, % at 58.2 µM, hits read low | 290,000 tested, 0.67% active | AID 2472; in the data active = activity change below about -30%
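Counterscreen of the coupled detection system alone, without aldolase: glyceraldehyde-3-phosphate coupling enzymes plus AmpLite Red readout. Compounds at 57.5 uM final, 10 min RT preincubation, 20 min RT reaction, fluorescence 525/598 nm.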
Tau fluor counter: counter-screen for tau fibril formation inhibitors; tau K18 P301L (four-repeat tau fragment) Alexa594 fluorescence, heparin fibrillization; Potency, µM (highest dose often 57.7 µM), inactives show at the highest dose activity change, negative = decrease; 280,000 tested, 0.93% active; AID 1463; note: potency is the fitted concentration of half-maximal effect; nearly all actives have a fitted effect of over 55% in size
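Human K18 P301L tau (15 uM unlabeled plus 0.24 uM Alexa 594-labeled, final) in 100 mM sodium acetate pH 7 was mixed with compound and 20 uM heparin and incubated 6 hr at 37 C.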
* marks the source's active call; other numbers are inactive results; ? = inconclusive; · = no result given; [ ] = dose if it differs, or a comment. Unless noted, calls come from the whole dose curve; as a rule, active = well fitted curve in the direction sought with a large enough effect; inconclusive = small, poorly fitted or top-dose-only effect, or another doubt; inactive = no such curve, though single readings can be large; an effect the other way counts as inactive or inconclusive. % is set by controls: 0 for no effect and ±100 for the full control effect.

SMILES	Tau ThT inhib	Tau fibril FP	FBPA coupling cs	Tau fluor counter
CCc1ccc(NC(=O)Nc2ccc3c(c2)N(C)C(=O)CS3)cc1	-18%	?	1	18µM*[quencher]
CCc1cccc(CC)c1NC(=S)/C(=C(\[O-])c1ccc(Cl)s1)[n+]1ccccc1	?	0%	0	-21%
Cc1ccc(-c2c(C#N)c(N)nc3c2CCCC3)o1	-7%	-2%	1	-8%
CCC(C)(C)NC(=O)c1ccc(Sc2nncn2C)c([N+](=O)[O-])c1	6%	2%	-1	4%
O=C(CN(C(=O)c1csnn1)c1ccccc1)NCCc1ccccc1	·	·	3	·
COc1ccc(-c2cc(=O)n3[nH]cnc3n2)cc1	5%	-5%	·	4%
O=c1c(N2CCN(c3cccc(C(F)(F)F)c3)CC2)csc2ccc(Cl)cc12	16µM*	4%	·	-19%
O=S(=O)(Nc1cc(Sc2ncn[nH]2)c(O)c2ccccc12)c1ccccc1	11µM*	25µM*	-55*	?
O=[N+]([O-])c1ccc(O)c(C=Nc2ccc3c(c2)OCCO3)c1	1%	6%	0	3%
CCOc1ccc2c(c1)-c1c(ssc1=S)C(C)(C)N2C	14µM*	-2%	0	13µM*[quencher]
O=C(OCc1ccc([N+](=O)[O-])cc1)c1cc(=O)c2ccccc2o1	·	·	0	·
CC(=O)c1coc2c1cc(O)c1ccccc12	?	7%	-33*	-19%
c1ccc(-c2ccc(N3CCCC4(CCNCC4)C3)cc2)cc1	·	·	3	·
C=C(C(C)=O)C(O)c1ccco1 (stereo not drawn)	28µM*	?	1	-24%
Cc1ccc(OCC(=O)N/N=C/c2cc([N+](=O)[O-])ccc2N2CCCCC2)cc1	-9%	12%	0	-16%
N#Cc1ncc(-c2ccc3c(c2)OCCOCCOCCOCCO3)nc1C#N	20µM*	?	0	-21%
CNC1=C(N(C(C)=O)c2ccc(Br)cc2)C(=O)c2ccccc2C1=O	?	2%	-56*	-10%
CC(C)c1ccc(NC(=O)c2cccn2-c2nnc(N3CCCCC3)s2)cc1	-15%	5%	·	-29%
COC(=O)c1cn(NC(=O)/C=C/c2cccc(OC)c2OC)c(=O)c2ccccc12	?	0%	1	-14%
COc1cc(NC(C)CCCN)c2ncccc2c1 (stereo not drawn)	-11%	0%	-3	-15%
Cc1cccc(NC(=O)CSc2nc3ccccc3nc2N2CCOCC2)c1C	4%	0%	·	-3%
Cc1cc(N2CCCC2)nc2ccc(NC(=S)NCCCOC(C)C)cc12	-15%	9%	-1	-14%
N#CC(C#N)=C1NC2(CCCCC2)Cc2ccccc21	-3%	-4%	12	-10%
O=C(N/N=C/c1sc2ccccc2c1O)c1cccc2ccccc12	10µM*	-13%	4	?
O=C(Nc1ccccc1)c1ccc2nc(-c3ccco3)c(-c3ccco3)nc2c1	?	?	-38*	?
SMILES	Tau ThT inhib	Tau fibril FP	FBPA coupling cs	Tau fluor counter
COc1ccccc1N1CCN(S(=O)(=O)c2c(C)sc3ncn(CC(=O)N(C)c4ccc(C(C)C)cc4)c(=O)c23)CC1	-16%	6%	·	-21%
CCc1nnc(NC(=O)c2sc3nc4c(cc3c2N)CCCCC4)s1	1.4µM*	17%	6	-18%
O=C(Cc1nnc(NC(=O)c2ccccc2)s1)N/N=C/c1ccc(O)cc1	·	·	-2	·
Cc1cccc2cc(C#N)c(NCCNS(=O)(=O)c3ccccc3)nc12	-3%	-3%	-4	-19%
CC(NC(=O)CCCn1c(=O)c2cccn2c2cccnc21)c1ccccc1 (stereo not drawn)	-4%	-1%	·	-7%
Cc1c(C(C)(C)C)s/c(=N/S(=O)(=O)c2ccccc2)n1C	·	·	0	·
O=[N+]([O-])c1ccc(/C=N/Nc2nc(N3CCCCC3)nc(N3CCCCC3)n2)cc1	?	11%	-1	?
CC(=O)c1sc(Nc2nc3cc4c(cc3s2)OCO4)nc1C	3.2µM*	0%	2	?
CC(=O)Nc1ccc(-c2cc(-c3ccccc3)nc(-c3ccccc3)n2)cc1	10%	3.5µM*	2	?
COc1cc(-c2cc(C(=O)Nc3cccc(S(=O)(=O)N(C)C)c3)c3ccccc3n2)cc(OC)c1OC	·	·	-4	·
O=C(O)C(=O)/C(=C\c1ccc([N+](=O)[O-])cc1)c1ccc2ccccc2n1	16µM*	2%	4	-24%
O=C(Nc1cccc(Cl)c1)Nc1nccs1	0%	?	0	?
CCc1ccc(C2C(C#N)=C(N)SC(N)=C2C#N)s1	14µM*	?	-1	?
COCCNC(=O)c1c(N)n(-c2cccc(C)c2)c2nc3ccccc3nc12	?	?	-38*	-25%
C=CC1=C(C)C2=NC1=CC1=NC(=CC3=NC(=CC4=NC(=C2)C(C)=C4CCC(=O)O)C(CCC(=O)O)=C3C)C(C=C)=C1C.[Zn]	6.3µM*	20µM*	-14	14µM*[quencher]
CC(=O)c1c(C)oc2c1cc(O)c1ccccc12	·	0%	-20	-20%
COc1ccc(N2CCN(CCCNC(=O)c3cc(Nc4ccccc4OC)nc4ccccc34)CC2)cc1	?	-3%	·	8.9µM*[quencher]
COc1cccc(/C=N/NC(=O)c2cc3cc([N+](=O)[O-])ccc3s2)c1O	2.2µM*	11%	0	?
COc1ccc(Cn2c(C(=O)O)c(CNCc3ccco3)c3ccc(OC)cc32)cc1	1%	9%	·	6%
CCOC(=O)C1=C(C)NC(SCc2cc(=O)[nH][nH]2)=C(C#N)C1c1cccs1 (stereo not drawn)	13µM*	?	3	?

Bioassay records as filed in PubChem.
